Screening data (PubChem)
Pol eta inh – inhibitors of human DNA polymerase eta; Q9Y253; AID 588591; recombinant Pol eta, fluorescent DNA replication assay; actives 1.2% (n = 390,000); Potency, µM (highest dose often 114 µM), most hits filed as inhibitors
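Fluorescent replication assay: 50 nM final substrate added after a 15 min room-temperature compound preincubation with 10 nM enzyme. Signal taken at 0 min and again at 10 min.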
POLB inh – inhibitors of human DNA polymerase beta. P06746. Pol beta primer extension/strand displacement, fluorescence kinetic. Potency, µM (doses to about 114 µM), actives largely listed as inhibitors. actives 1.3% (n = 340,000). AID 485314
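10 nM enzyme + cpd, 15 min RT; start with substrate 50 nM final; read 0 min and after 10 min RT. Corrected, normalized data; 4-parameter Hill curve fit.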
POLI inh – inhibitors of human DNA polymerase iota; Pol iota fluorescent replication assay, 10 min; Potency, µM (top dose mostly 115 µM), usual class: inhibitors; actives 1% (n = 390,000); AID 588590
Target sequence (Q9UNA4 whole entry, looked up): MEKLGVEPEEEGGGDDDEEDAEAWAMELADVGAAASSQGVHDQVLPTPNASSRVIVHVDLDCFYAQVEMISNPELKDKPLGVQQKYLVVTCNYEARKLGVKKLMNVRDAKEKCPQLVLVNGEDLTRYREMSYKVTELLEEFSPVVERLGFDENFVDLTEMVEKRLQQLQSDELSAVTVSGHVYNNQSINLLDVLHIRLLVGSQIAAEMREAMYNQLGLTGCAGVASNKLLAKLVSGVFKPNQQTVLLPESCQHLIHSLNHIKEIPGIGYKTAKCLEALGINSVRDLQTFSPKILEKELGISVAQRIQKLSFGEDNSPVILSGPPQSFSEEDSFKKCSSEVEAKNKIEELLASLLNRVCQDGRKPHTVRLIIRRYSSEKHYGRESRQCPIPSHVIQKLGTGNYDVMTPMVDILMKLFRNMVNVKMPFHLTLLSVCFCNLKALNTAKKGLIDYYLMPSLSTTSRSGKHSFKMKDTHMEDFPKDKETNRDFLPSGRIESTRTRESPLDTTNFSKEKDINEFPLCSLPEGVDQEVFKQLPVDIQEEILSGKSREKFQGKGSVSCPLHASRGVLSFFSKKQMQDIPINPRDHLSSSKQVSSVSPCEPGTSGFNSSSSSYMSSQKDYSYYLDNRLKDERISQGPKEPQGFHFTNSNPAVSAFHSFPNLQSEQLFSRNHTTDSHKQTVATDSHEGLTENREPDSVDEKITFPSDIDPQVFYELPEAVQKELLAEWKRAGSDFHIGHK
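Fluorescent replication assay read twice, at 0 min and 10 min after adding 50 nM (final) substrate. Enzyme (10 nM) and compounds were first incubated 15 min at room temperature; enzyme-free buffer wells were negative controls.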
Pol kappa inh – inhibitors of human DNA polymerase kappa; purified Pol kappa, fluorescent DNA synthesis assay, 10 min; Potency, µM (titrated, usually from 107 µM), most hits filed as inhibitors; actives 0.53% (n = 400,000)
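10 nM Pol kappa preincubated 15 min at room temperature with compounds, then reaction started with substrate at 50 nM final. Fluorescence read kinetically at 0 and 10 min; buffer-only wells served as negative control.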
FEN1 inhibitor – human FEN1 inhibition. P39748. actives 0.35% (n = 390,000). AID 588795. Potency, µM (titrated, usually from 114 µM), usual class: inhibitors. Recombinant FEN1 flap cleavage, fluorescence, 15 min; also: nearly all actives have a fitted effect of over 65% in size
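Read-out was taken twice, immediately and after 15 min, following addition of 50 nM substrate to 10 nM FEN1 that had sat with test compound for 15 min at room temperature. Curves came from a four-parameter Hill model.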
WRN helicase inh – inhibitors of human WRN helicase. Q14191. WRN helicase unwinding, fluorescent forked duplex, kinetic. Potency, µM (series often up to 114 µM), hits mostly inhibitors. actives 0.46% (n = 360,000). AID 651768; also: nearly all actives have a fitted effect of over 55% in size
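Fluorescence dequenching readout, ex 525 nm/em 598 nm, kinetic mode: forked duplex DNA (100 nM final) with adjacent fluorophore and quencher unwound by WRN (20 nM final) with 2 mM ATP. Compound preincubation 15 min, room temperature.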
A number is an active result; n = inactive; u = inconclusive; x = no result shown; ! = a repeat was not active; [ ] = dose if it differs, or a comment. Most compounds without a hit are left out; they make up all but 2.4% or so of the library. Calls follow the shape of the dose curve; as a rule, active = well fitted curve in the direction sought with a large enough effect; inconclusive = small, poorly fitted or top-dose-only effect, or another doubt; inactive = no such curve, though single readings can be large; an effect the other way counts as inactive or inconclusive.

SMILES	Pol eta inh	POLB inh	POLI inh	Pol kappa inh	FEN1 inhibitor	WRN helicase inh
CCOc1ccc(CNC(=O)C2CCCN(c3nn4cc(-c5ccc(OC)cc5)nc4s3)C2)cc1 (stereo not given)	u	n	n	n	n	x
Cc1cc(OCC(=O)Nc2cc(-c3nc4ncccc4o3)ccc2C)ccc1Cl	79.4µM	n	n	n	n	x
C#CCOc1c(/C=C\c2nc(O)c([N+](=O)[O-])c(=O)[nH]2)cc(Br)cc1OC	35.5µM	u	u	n	u	n[11.6 µM]
Cc1ccc(NC(=O)CN(C)C(=O)Cn2cc(C(F)(F)F)ccc2=O)cc1	n	n	n	n	n	n
N#Cc1c(-c2cccc(Br)c2)cc(-c2ccco2)[nH]c1=O	50µM	18µM	u	n	n	u
O=C(C[n+]1ccccc1Cl)c1cccc([N+](=O)[O-])c1	x	x	n	n	n	x
O=C(CSc1ccc(Br)c2cccc(Cl)c12)Nc1ccc(S(=O)(=O)Nc2nccs2)cc1	45µM	50µM	u	u	n	35µM
COc1ccc(/C=C2/SC(=S)N(NS(=O)(=O)c3ccc(C)cc3)C2=O)cc1	79µM	u	u	n	u	n[11.6 µM]
CNC(CC(=O)c1ccc([N+](=O)[O-])cc1)C(Cl)(Cl)Cl (stereo not given)	n	n	n	n	n	45µM
COCCNC(=O)CSc1nnc(-c2ccc(OC)c(OC)c2)c(-c2ccc(OC)c(OC)c2)n1	n	n	n	n	n	x
Cc1cc(=O)[nH]c(/N=C(\N)Nc2cccc3ccccc23)n1	u	22µM	u	n	n	n
CC(=O)NC1CCCC1C#N (stereo not given)	x	x	n	n	n	x
C=CCN1C(=O)/C(=C\C=C2\N(C)c3ccccc3C2(C)C)SC1=S	u	u	u	n	u	u
Nc1nonc1-c1nc2ccccc2n1CC(=O)N/N=C/c1ccc(-c2ccccc2C(=O)O)o1	32µM	16µM	u	u	n	n
CCc1ccc(OCC(=O)NNC(=S)NC(=O)C2CC2)c(Br)c1	n	n	n	n	n	n
COCCCN1C(=O)C2C(C(=O)Nc3cc(C)cc(C)c3)C3C=CC2(O3)C1C(=O)NC1CCCCC1 (stereo not given)	22µM	n	13µM	n	n	u
O=C(c1ccccc1)c1ccc2nc(N3CCN(c4ccccc4)CC3)c3nncn3c2c1	n	n	n	n	n	x
CS(=O)(=O)N1N=C(c2ccccc2)CC1c1ccc2c(c1)OCO2 (stereo not given)	32µM	u	n	n	n	u
CC=Cc1cc2c(c(=O)o1)C(=O)C(O)C(C)O2 (stereo not given)	u	x	50.1µM	n	n	n
COc1cccc(N2CCN(C(=O)c3cnn(-c4ccccc4Cl)c3C3CCN(C(=O)OC(C)(C)C)CC3)CC2)c1	n	n	n	n	n	x
COc1ccc2c(c1)C=C/C2=C/c1ccc(N(C)C)cc1	x	x	n	n	n	x
CCOC(=O)COc1ccc(C(=O)c2ccccc2)c(O)c1	n	n	u	n	n	n
COCCCNc1oc(-c2cccs2)nc1S(=O)(=O)c1ccc(C)cc1	n	40µM	n	n	n	n
CN(CCO)c1ccc(C=NNc2ccc([N+](=O)[O-])cc2S(=O)(=O)Nc2ccccc2C(=O)O)cc1	u	x	u	n	79.4µM	44.7µM
CCc1nnc(N/N=C/c2ccc(O)c(OC)c2)n1N	n	n	8.9µM	n	n	n[11.6 µM]
SMILES	Pol eta inh	POLB inh	POLI inh	Pol kappa inh	FEN1 inhibitor	WRN helicase inh
O=C(Nc1cc(-c2ccccc2)sc1C(=O)O)c1cccc(F)c1	u	71µM	u	n	u	n
COc1ccccc1-c1ccc2ncnc(N3CCNCC3)c2c1	x	x	x	n	x	x
COc1ccc(C(CC(=O)N2CCOCC2)c2c(OC)cc(OC)c3ccc(=O)oc23)cc1 (stereo not given)	u	u	u	u	n	n[11.6 µM]
Cc1cc(C)cc(NC2=C(N)C(=O)c3ccccc3C2=O)c1	n	n	7.9µM	n	n	n
N#C/C(=C/c1ccco1)C(N)=S	n	20µM	u	n	n	n
CCCC(=O)Oc1c(Sc2ccc(Cl)cc2)c(C)nn1-c1ccccc1	n	n	25.1µM	n	n	x
COc1ccc(CNC(=O)c2ccc(-c3nc(CSc4ccc(C)cc4)c(C)o3)cc2)c(OC)c1	n	n	n	n	n	x
Cc1cc(NC(=O)c2ccc(S(=O)(=O)N3CCc4ccccc43)cc2)no1	n	50µM	u	n	n	n
C#CCOC(=O)c1ccccc1C(=O)O	n	n	79.4µM	n	n	n
COc1ccc(Br)cc1CNC(=O)c1cc2n(n1)CCCN(Cc1ccc(C)cc1)C2=O	n	n	n	n	n	x
Cc1ccc2c(c1)C1C=CCC1C(C(=O)NCCCN1CCOCC1)N2 (stereo not given)	n	x	n	n	n	n
COc1cccc(C(=O)Nc2nc(-c3nnn(-c4cccc(Cl)c4C)c3C)ns2)c1	n	n	n	n	n	x
CN(C)/C=C/C(=O)c1ccc2noc(-c3ccccc3)c2c1	u	u	79µM	n	n	n[11.6 µM]
CCOc1cc(/C=N/N=C2/NC(=O)C(CC(=O)O)S2)ccc1OCc1ccccc1Cl (stereo not given)	u	28µM	n	n	n	n
CS(=O)(=O)c1ccc2nc(NC(=O)c3ccccc3)sc2c1	n	n	n	n	n	n
CC(C)C[C@H](NC(=O)[C@@H]1CCCN1C(=O)[C@H](Cc1ccccc1)NC(=O)[C@H](C)NC(=O)[C@H](CCC(=O)O)NC(=O)[C@H](C)NC(=O)[C@H](CO)NC(=O)[C@H](CCC(=O)O)NC(=O)[C@H](CC(=O)O)NC(=O)[C@H](CCC(=O)O)NC(=O)[C@H](C)NC(=O)CNC(=O)[C@H](CC(N)=O)NC(=O)[C@@H]1CCCN1C(=O)[C@H](Cc1ccc(O)cc1)NC(=O)[C@@H](NC(=O)[C@H](CCCCN)NC(=O)[C@@H](NC(=O)[C@@H]1CCCN1C(=O)[C@@H](N)CCCNC(=N)N)C(C)C)C(C)C)C(=O)N[C@@H](CCC(=O)O)C(=O)N[C@@H](Cc1ccccc1)C(=O)O	x	x	x	n[12 µM]	x	x
C=CCOc1ccc(/C=C\c2nc(O)c([N+](=O)[O-])c(=O)[nH]2)cc1OC	25.1µM	n	50.1µM	u	u	n
CCCn1c2ccccc2c2nc3ccccc3nc21	n	u	n	n	u	n
N#CC1=C2SCN(C3CCCCC3)CN2C(=O)CC1c1ccc(F)cc1 (stereo not given)	n	n	25.1µM	n	n	x
CCOC(=O)c1sc(NC(=O)c2nc3nc(C)cc(C(F)F)n3n2)c(C(=O)OC(C)C)c1C	89.1µM	n	n	n	n	x
COc1cccc(-c2noc(-c3cc4ccccc4oc3=O)n2)c1OC	n	n	71µM	n	n	x
CCOc1ccc(/C=C/c2cc[n+](C)c3ccccc23)cc1OCC	x	x	n	n	n	x
COc1cc2c(cc1OC)C(=O)C(c1ccc3c(c1)OCO3)CC2 (stereo not given)	n	x	x	x	x	n
CC(=O)c1ccc(C2CC34CNS(=O)(=O)C3CC2O4)cc1 (stereo not given)	x	x	n	n	n	x
CCN(CC)c1ccc(NS(=O)(=O)c2cc3[nH]c(=O)c(=O)[nH]c3cc2C)c(C)c1	n	50.1µM	u	u	n	x
CN1CCN(c2ncc3nc(-c4cc(F)cc(F)c4)c(=O)n(CCC#N)c3n2)CC1	x	x	x	n	x	x
COc1ccc(NC(=O)CCc2c(C)nn(-c3ccc(N4CCCC4)nn3)c2C)cc1Cl	n	n	n	n	n	x
